From PubChem BioAssay (EPA / NIEHS) come the findings set out here.

Structures are written as SMILES. Active and inactive are the calls of the source. How the source made its calls: active means hit-call score of the fitted dose curve at least 0.9, where 1 is the maximum; inactive means score below 0.9.

Read-out in the assay: Intercellular Adhesion Molecule 1 (ICAM1), ICAM1 (gene 3383)
Nature of the assay: LTEA_HepaRG_ICAM1: Life Technologies and Expression Analysis (LTEA) Assay for Intercellular Adhesion Molecule 1 (ICAM1) using HepaRG (AID 2283507). The conditions noted are these: mRNA level, 48 h; actives raise or lower the signal. On the procedure: LTEA_HepaRG is a cell based, multiplexed-readout assay that uses HepaRG, a human liver cell line, with measurements taken at 48 hours after chemical dosing on a 96-well plate.LTEA_HepaRG_ICAM1 is one of 102 assay component(s) measured in the LTEA HepaRG cell culture assay. It is a marker of Fibrosis.Data from the assay component LTEA_HepaRG_ICAM1 was analyzed into 1 endpoint. This assay endpoint, LTEA_HepaRG_ICAM1, was analyzed with bidirectional fitting relative to DMSO as the negative control and baseline of activity. Using a type of inducible reporter, measures of mRNA induction for gain or loss-of-signal activity can be used to understand regulation of transcription factor activity. To generalize the intended target to other relatable targets, this assay endpoint is annotated to the cell adhesion molecules intended target family, where the subfamily is Immunoglobulin CAM.
A total of 1060 chemcials from the ToxCast library were tested in eight-point concentration-response experiments. Cell culture and cytotoxicity assays were conducted at Thermo Fisher Scientific's Custom Services facility (Madison, WI). A single lot of human HepaRG cells (Thermo Fisher Scientific, Frederick, MD) was used for the cell culture experiments. 96-well format collagen type I coated plates of human HepaRG cells were prepared using established methods. Briefly, cryopreserved HepaRG cells were thawed, plated at a density of approximately 100,000 cells/well in HepaRG Thaw, Plate, and General Purpose media (HPRG770, Thermo Fisher Scientific), and incubated for 48 hours. 0.5% DMSO was selected as vehicle control to balance the requisite need of DMSO in HepaRG cultures to maintain differentiation (for example, baseline metabolism, proportions of hepatocytes vs. cholangiocytes), while enabling further hepatic receptor pathway activation (for example, PXR and CAR) in response to chemical exposure. 48 hours after plating, the culture medium was replaced with HepaRG Serum-Free Incudtion Media. Cells were exposed to each test chemical in duplicate and maintained in CO2 incubators for another 48 hours. Chemical plates were thawed to room temperature and 200x concentrations of treatment groups were prepared. 8-point conentration-reponse curves were made with the highest exposure at 100 uM, followed by half-log dilutions, all in 0.5% DMSO. Each test plate contained variouse controls, induction positive controls (1mM phenobarbital), cytotoxicity positive controls ([…] aflatoxin B1), vehicle controls (0.5% DMSO), and total lysis controls (0.5% DMSO). Cell morphology images were taken using an Essen IncuCyte FLR automated microscope, with six 96-well plates imaged in about 24 minutes. Images were captured and exported and JPEG files. Spent culture media was transfered to black-well plates for the LDH assay, and remaining media was sorted at -80 C for later use. Cells were treated with RLT buffer and frozen until shipped for gene expression analysis. Total RNA was isolated from the cell suspension in 75 uL of Buffer RLT (Qiagen, Germantown, MD 20874) by Quintiles/Expression Analysis (Durham, NC) using a custom isolation procedure. Total RNA from each plate well was transferred to a preamplification plate. Fluidigm's 96.96 Dynamic ArrayTM (Fluidigm, Amsterdam, the Netherlands) technology was used for gene expression analyses by quantitative reverse transcription polymerase chain reaction (qRT-PCR, performed by Quintiles/Expression Analysis, Durham, NC)89. Standard TaqManTM Assays (Applied Biosystems/ThermoFisher Scientific, Foster City, CA) were used to assess the expression of 93 genes selected based on their selectivity and sensitivity to important hepatic receptors known to be modulated by environmental chemicals; importance in human hepatocyte functionality; and hepatotoxicity. […]
With `O=C1C2(Cl)C3(Cl)C4(Cl)C(Cl)(Cl)C5(Cl)C3(Cl)C1(Cl)C5(Cl)C24Cl` (stereo unspecified), the AC50 is 91.4 µM (active). As for `CN(C)N=O`, the outcome was inactive. Same read-out and setting: the entry for `O=c1[nH]c(=O)[nH]c(=O)[nH]1` is “inactive”; for `ClC1(Cl)C2(Cl)C3(Cl)C4(Cl)C(Cl)(Cl)C5(Cl)C3(Cl)C1(Cl)C5(Cl)C24Cl` (stereo unspecified) it is “inactive”; for `CC(C)(C)CC(C)(C)c1ccc(O)cc1` it is “inactive”. Regarding `CCC(C)(C)c1ccc(O)c(C(C)(C)CC)c1`, the outcome was inactive. Regarding `O=C(O)C(F)(F)C(F)(F)C(F)(F)C(F)(F)C(F)(F)C(F)(F)C(F)(F)C(F)(F)C(F)(F)C(F)(F)F`, the outcome was inactive. As for `Oc1cccc2cccnc12`, the molecule was called inactive.

`C=CC(=O)OCCCCCC(C)C`: the result was inactive. As for `COc1cc(-c2ccc(N)c(OC)c2)ccc1N`, the molecule was classed as inactive. For `C[C@@H]1C[C@@H]([C@H](O)CC2CC(=O)NC(=O)C2)C(=O)[C@@H](C)C1`, the AC50 was 11.9 µM (active). For the molecule `CC(C)(c1ccccc1)c1ccc(O)c(C(C)(C)c2ccccc2)c1`, the AC50 is 50 µM (active). As for `CCC(=O)C(CC(C)N(C)C)(c1ccccc1)c1ccccc1` (stereo unspecified), the outcome was inactive. Consider `O=C(O)C(F)(F)C(F)(F)C(F)(F)C(F)(F)C(F)(F)C(F)(F)F`, for which the molecule was called inactive. Same read-out and setting: the entry for `Cc1ccccc1N` is “inactive”.

Regarding `CCCCCCCCc1ccc(O)cc1`, the molecule was classed as inactive. For `C=C(C)C(=O)[O][Sn]([CH2]CCC)([CH2]CCC)[CH2]CCC`, the AC50 was 2.12 µM (active).

`CCN1CCC2(CC1)COc1cc3c(cc12)N(C(=O)c1ccc(-c2ccc(-c4nnc(C)o4)cc2C)cc1)CC3`: the AC50 was 11.1 µM (active). `Cn1sc(Cl)cc1=O`: the result was inactive. On the same count and under the same terms, the entry for `CC12CC1(C)C(=O)N(c1cc(Cl)cc(Cl)c1)C2=O` (stereo unspecified) is “inactive”. On to `O=C(Nc1ccc2[nH]ccc2c1)c1cc2cc(F)ccc2n1Cc1cccc(F)c1`, for which the half-maximal activity concentration (AC50) is 12.6 µM (active).

Turning to `NC(=O)O`, the molecule was classed as inactive.

As to `O=[N+]([O-])c1ccc(O)c([N+](=O)[O-])c1`, the call was inactive. For `CC(=O)[O][Hg][c]1ccccc1`, the AC50 is 0.558 µM (active).

As for `C[C@]12CCC(=O)C[C@@H]1CC[C@@H]1[C@@H]2CC[C@]2(C)[C@@H](O)CC[C@@H]12`, the outcome was inactive.

Take `O=C(O)C(Cl)(Cl)Cl`: the result was inactive. The same measure, in the same setting: for `CC(C)(OO)c1ccccc1` the value was “inactive”; for `CCOP(=S)(OCC)Oc1nc(Cl)c(Cl)cc1Cl`, “inactive”.

Regarding `CCOP(=S)(OCC)SCSP(=S)(OCC)OCC`, the outcome was inactive. Take `ClCC(Cl)CCl`: the molecule was called inactive. On the same count and under the same terms, for `CC(C)(C)c1cc(O)ccc1O` the value was “inactive”.

One may read the AC50 as the concentration giving half of the maximal activity seen.
